Bioassay records deposited in PubChem BioAssay by several laboratories.
MITF act: activators of MITF-driven TRPM1 promoter activity in SK-MEL-5 cells; activation, % at 12.5 µM; SK-MEL-5 TRPM1-promoter luciferase, 24 h; % of positive control, neutral wells = 0; hit rate 0.75% among 300,000; AID 588334;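 active = mean activation of at least 80% with every replicate also reaching 80%; inconclusive = mean reaches 80% but some replicate falls short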;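 also: 0% = neutral control wells and 100% = parthenolide positive control wells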
esBAF inh: blocks esBAF chromatin remodeling in mouse ES cells. Bmi1-luciferase knock-in reporter, 24 h; 100% = twice the neutral-well signal. reporter increase, % at 12.5 µM. hit rate 2% among 350,000. AID 602393; in the data active = activation above about 40%; inconclusive = no clear call, values can overlap the other calls;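 also: 0% = median of the plate's neutral control wells and 100% = double that signal; a rise in the Bmi1 reporter signal indicates esBAF inhibition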
Wnt act: activators of Wnt/beta-catenin signaling; activation, % at 9.35 µM; AID 743398; Wnt/beta-catenin reporter cell assay, activator, plate reader; hit rate 1.2% among 300,000; in the data active = activation above about 30%, passing the limit was not always enough; inconclusive = no clear call, values can overlap the other calls;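 also: 0% = neutral control wells and 100% = positive control wells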
GAA850 FXN act: frataxin GAA850 promoter activation. HEK293 lucGAA850 FXN promoter luciferase reporter, 24 h; percent of 10 µM SAHA response. hit rate 0.56% among 360,000. AID 540364. activation, % at 6 µM;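 active = activation above the average of all compounds screened plus 3 SD, cutoff fixed separately per campaign, cut at about 7.5% in these data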;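 also: 0% = DMSO wells and 100% = 10 µM SAHA wells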
GAA30 counter: activates GAA30 frataxin promoter, counter-screen for GAA850 activators | AID 588350 | activation, % at 6 µM | shares compounds with GAA850 FXN act | HEK293 lucGAA30 FXN promoter luciferase, 24 h; DMSO = 0%, 5 µM ipriflavone = 100% | hit rate 66% among 1,900;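 active = mean activation above the mean of solvent-only control wells plus 3 SD, cut at about 22% in these data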;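 also: counterscreen of GAA850 promoter hits where activity marks nonselective or luminescence artifacts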
FXN GAA850 conf: GAA850 FXN promoter activation confirmation. shares compounds with GAA850 FXN act. HEK293 lucGAA850 FXN promoter luciferase reporter, 24 h; 100% = activation by SAHA. activation, % at 6 µM. hit rate 86% among 1,900. AID 588351;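 active = mean activation above a set limit taken from the primary screen, cut at about 8% in these data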;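 also: 0% = DMSO wells and 100% = 10 µM SAHA wells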
Active calls of the source: *; u = inconclusive; x = no result given. Sampled rows, rich in hits. Any-hit rate of the full collection: about 2.8%.

SMILES	MITF act	esBAF inh	Wnt act	GAA850 FXN act	GAA30 counter	FXN GAA850 conf
COc1ccc(N2C(=O)c3ccccc3NC23CCC(C)CC3)cc1 (configuration not stated)	65	x	x	1	x	x
Nc1nc(N)nc(-c2ccc(Oc3ccccc3)cc2)n1	21	20	-1	11*	27*	14*
COc1ccc(C2=NN(C(=O)COC(=O)c3ccc(S(C)(=O)=O)c([N+](=O)[O-])c3)C(c3ccco3)C2)cc1 (configuration not stated)	x	x	4	13*	-30	19*
O=C1Cc2c([nH]c3ccc(Br)cc23)-c2ccccc2N1	x	x	96*	68*	167*	201*
COc1ccc(CC(N)c2csc(NC(=O)Nc3ccccc3Cc3ccccc3)n2)cc1 (configuration not stated)	x	-2	-9	15*	14	7.7*
COc1ccccc1NC(=O)N[C@@H]1CC[C@H](CCNS(=O)(=O)c2ccccc2)O[C@@H]1CO	x	7	x	x	x	x
CC(C)(C)c1ccc(Cn2nnc3c(=O)[nH]c(C4CCN(C(=O)Cc5cccs5)CC4)nc32)cc1	1	9	x	8.3*	2	10*
CCN(C[C@H]1N[C@@](CC)(C(=O)OC)[C@H]2C(=O)N(Cc3ccccc3)C(=O)[C@@H]12)C(C)=O	-4	0	-2	2	x	x
O=C(c1cccnc1)N1C[C@H]2[C@@H](c3ccccc31)[C@@H](CO)N2CC1CCCCC1	x	-4	x	x	x	x
CC1=CC(C)=Nc2ccccc2N1	-6	24	x	7.9*	79*	18*
COc1cc(C=O)ccc1OCc1ccccc1Br	42	x	23	3	x	x
Cc1c(-c2nc(N)nc(Nc3ccc(F)cc3)n2)oc2ccccc12	33	62*	3	9.8*	89*	38*
N#C/C(=C/c1ccco1)c1nc2ccccc2s1	5	x	51*	7.7*	142*	45*
O=C1[C@H]2[C@@H](C(=O)N1c1cccc3ccccc13)C1(C(=O)c3ccccc3C1=O)N1CCC[C@@H]21	-6	-3	7	9.4*	37*	16*
CCc1ccc(OCc2ccc(C(=O)OC)o2)cc1	89*	u	31*	7.6*	78*	28*
CN(Cc1ccccc1)c1nc(N)c([N+](=O)[O-])c(NCc2ccccc2)n1	1	x	x	7.7*	35*	12*
Fc1cccc(/C=N/Nc2ncnc3nc[nH]c23)c1	73	-22	28	10*	113*	49*
C[C@@H]1CN([C@H](C)CO)C(=O)Cc2cc(NC(=O)NC3CCCCC3)ccc2O[C@@H]1CN(C)C(=O)NC1CCCCC1	x	1	x	x	x	x
Fc1ccccc1/C=N/Nc1ncnc2nc[nH]c12	x	23	23	11*	98*	47*
O=C(CN1CCOCC1)N[C@H]1CC[C@H](CCNS(=O)(=O)c2ccccc2F)O[C@@H]1CO	x	1	x	x	x	x
C[C@@H]1CCCCO[C@@H](CN(C)S(=O)(=O)c2cn(C)cn2)[C@@H](C)CN([C@@H](C)CO)C(=O)c2cc(NS(C)(=O)=O)ccc2O1	x	-5	x	x	x	x
C=C1CCN([C@@H](Cc2ccccc2)C(=O)Nc2ccc(OC)cc2)S(=O)(=O)c2ccccc21	3	-2	17	12*	29*	13*
COc1cc(NC(=O)CN2C(=O)CN(C)C2=O)c(C)cc1[N+](=O)[O-]	-10	1	0	-3	x	x
Clc1ccc(N=C2SCC3CCCCN23)cc1 (configuration not stated)	97*	53*	16	8.2*	99*	42*
C=CCn1cccc(C(=O)Nc2ccc(C)cc2)c1=O	x	39	2	2	x	x
SMILES	MITF act	esBAF inh	Wnt act	GAA850 FXN act	GAA30 counter	FXN GAA850 conf
Cc1sc(N)nc1-c1ccc(Oc2ccccc2)cc1	41	25	6	8.8*	63*	25*
Cc1csc(SCC(=O)Nc2ccccc2)n1	29	9	2	2	x	x
O=C(Oc1ccc(Cl)c2cccnc12)c1cccc([N+](=O)[O-])c1	-16	x	25	0	x	x
Fc1ccc(CSc2ncnc3scc(-c4ccccc4)c23)cc1	16	x	-4	8.9*	22*	14*
Cc1ccc(S(=O)(=O)N[C@H]2CC[C@@H](CCn3cc(-c4cccnc4)nn3)O[C@H]2CO)cc1	x	7	x	x	x	x
CCn1c(O)c(/C=C2\C=Nc3ccccc32)sc1=Nc1ccccc1	68	67*	0	13*	60*	27*
CC(C)NC(=O)N[C@H]1CC[C@H](CCNC(=O)C2CC2)O[C@@H]1CO	x	-3	x	x	x	x
Fc1ccc(N2CCN(c3cnc4ccccc4n3)CC2)cc1	61	11	42*	7.9*	106*	41*
O=C(N/N=C/c1ccc(Br)s1)c1ccncc1	-7	x	-2	2	x	x
O=C(Nc1ncnc2sc3c(c12)CCCCC3)c1ccco1	7	2	x	12*	7	4
CO[C@H]1CN(C)C(=O)c2ccc(NS(C)(=O)=O)cc2OC[C@@H](C)N(Cc2cncnc2)C[C@H]1C	x	7	x	x	x	x
C[C@@H]1CN([C@@H](C)CO)C(=O)c2cc(NS(=O)(=O)c3ccc(Cl)cc3)ccc2O[C@@H]1CN(C)C(=O)Nc1ccc(C(F)(F)F)cc1	x	3	x	x	x	x
Cc1ccc(NNC(=O)c2cc(C(C)(C)C)nn2Cc2ccccc2)cc1	-1	-12	3	1	x	x
C=CCn1c2ccccc2c(=O)c2cc(C#CC3(O)CCCCC3)ccc21	69	3	8	11*	104*	55*
Cc1ccc(OCCSc2nc(N)cc(N)n2)cc1	u	x	13	9.1*	110*	37*
Cc1ccc(Nc2nc(-c3ccccc3)cs2)nc1	3	-44	1	1	x	x
O=C1CCCN1CCCNc1ncnc2c1cnn2-c1ccc(Cl)cc1	24	42*	8	15*	76*	33*
CCn1c(SCc2nc3ccccc3s2)nc2cc(S(=O)(=O)N3CCOCC3)ccc21	0	62*	u	12*	81*	33*
CC(=O)NS(=O)(=O)c1ccc(N=NN2CCCCC2)cc1	0	x	-1	-1	x	x
CCC(=O)Nc1ccc2c(c1)C(=O)N(C)[C@@H]1CC[C@H](CC(=O)NCc3ccccc3Cl)O[C@@H]1CO2	x	-3	x	x	x	x
CCC(C)N(CCNC(=O)c1ccc2c(c1)NC(=O)c1ccccc1S2)C1CCCCC1 (configuration not stated)	-10	-3	-5	11*	18	11*
CCOc1ccc2nc(SCC(=O)NNC(=O)c3ccco3)c(C)cc2c1	x	-8	-3	0	x	x
CC(C)(C)c1ccc2c(c1)C(=O)c1ccccc1C2=O	-6	-6	u	7.9*	111*	38*
CC(=O)c1ccc(NC(=S)N2CCCC(CO)C2)cc1 (configuration not stated)	14	x	10	4	x	x
Cc1cccc2sc(NC(=O)C3CC3)nc12	25	8	4	1	x	x
COC(=O)c1c(-c2ccccc2)csc1NC(=O)c1ccco1	105*	98*	x	11*	110*	45*
COCCCN(C(=S)NC(=O)C12CC3CC(CC(C3)C1)C2)c1c(N)n(Cc2ccccc2)c(=O)[nH]c1=O	3	x	0	8.4*	13	8.2*
